# Laboratory results taken from PubChem BioAssay (NCI).
# About 83,000 compounds went through this panel and 20% of them were active in at least one assay; those are over-represented in the sample as a whole.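 Cells were grown in 96-well plates and exposed to the test compound at a single concentration for 48 hours; results are reported as percent growth, with values below 10 considered active.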 Unmarked numbers belong to inactive results. The source made the active and inactive calls.
# Tests used:
# Assay in all cases: NCI-60 one-dose screen, 48 h (100 = growth as untreated, 0 = no growth, -100 = all killed)
# [1] = system: SK-MEL-2 melanoma; settings: 10 µM unless noted
# [2] = system: EKVX NSCLC; settings: 10 µM
# [3] = system: SN12C renal; settings: 10 µM unless noted
# [4] = system: UO-31 renal; settings: 10 µM unless noted
# [5] = system: TK-10 renal; settings: 10 µM unless noted
# [6] = system: ACHN renal; settings: 10 µM unless noted
# [7] = system: CAKI-1 renal; settings: 10 µM unless noted
# [8] = system: A498 renal; settings: 10 µM unless noted
# [9] = system: CCRF-CEM leukemia; settings: 10 µM
# [10] = system: MOLT-4 leukemia; settings: 10 µM unless noted
# [11] = system: SR leukemia; settings: 10 µM unless noted
# [12] = system: RPMI-8226 leukemia; settings: 10 µM unless noted
# [13] = system: OVCAR-8 ovarian; settings: 10 µM unless noted
# [14] = system: OVCAR-5 ovarian; settings: 10 µM unless noted
# [15] = system: OVCAR-4 ovarian; settings: 10 µM unless noted
# [16] = system: SK-OV-3 ovarian; settings: 10 µM unless noted
# [17] = system: IGROV1 ovarian; settings: 10 µM unless noted
# [18] = system: OVCAR-3 ovarian; settings: 10 µM unless noted
# [19] = system: HS 578T breast; settings: 10 µM unless noted
# [20] = system: NCI/ADR-RES ovarian; settings: 10 µM unless noted
Compound,growth [1],growth [2],growth [3],growth [4],growth [5],growth [6],growth [7],growth [8],growth [9],growth [10],growth [11],growth [12],growth [13],growth [14],growth [15],growth [16],growth [17],growth [18],growth [19],growth [20]
CC(O)C(N)=O (stereo unspecified),111%,99.6%,106%,97%,108%,104%,95.6%,103%,102%,110%,102%,111%,110%,101%,97.4%,110%,116%,107%,108%,118%
COc1ccc(-c2nc(Nc3nc4ccccc4[nH]3)nc(N)c2C#N)cc1,97.6%,92.4%,90.8%,72.9%,95.9%,96.6%,93.3%,119%,95.4%,95%,,94%,103%,104%,102%,102%,59.1%,111%,129%,103%
COC(=O)c1ccc(C(=Nc2ccc(N(C)C(=O)CN3CCN(C)CC3)cc2)c2c(O)[nH]c3ccc(C(=O)OC)cc23)cc1,47.7%,64.3%,17.3%,38.3%,51.7%,18.6%,11.9%,18.2%,12.3%,14.8%,2.08% (active),15.1%,30.7%,69.7%,38.3%,0.753% (active),5.1% (active),28.3%,8.61% (active),107%
COCn1c(C(=O)OC)cc2oc(/C=C3/SC(=S)N(N)C3=O)cc21,96.9%,91.8%,121%,95.7%,101%,110%,87.3%,54%,98.1%,68.6%,45.7%,79.2%,98%,108%,97.2%,89.6%,,81.1%,55.8%,112%
CCOC(=O)c1ccc2n1CCCc1cnc(NC(C)=O)nc1-2,102%,98.5%,102%,89.5%,107%,99.3%,92.1%,74.3%,93.9%,108%,101%,99.1%,103%,94.1%,104%,106%,107%,107%,99.6%,108%
C=C(C)[C@@H]1CC[C@]2(COC(=O)c3ccccc3C(=O)O)CC[C@]3(C)[C@H](CC[C@@H]4[C@@]5(C)CCCNC(C)(C)[C@@H]5CC[C@]43C)[C@@H]12,94.4%,78.6%,59.3%,72.7%,65.6%,65%,91.7%,113%,28.8%,-7.13% (active),6.59% (active),23.3%,70.5%,90%,57.3%,,54.5%,68%,78.5%,89.7%
CC(C)OC(=O)[C@H](C)N[P@@](=O)(OC[C@@]1(C)O[C@@H](n2cc(F)c(N)nc2=O)C[C@@H]1O[P@](=O)(N[C@@H](C)C(=O)OC(C)C)Oc1ccccc1)Oc1ccccc1,122%,109%,72.6%,98.6%,101%,92.4%,94.6%,45%,61.4%,67.5%,124%,105%,79.4%,110%,112%,,94.4%,102%,85.6%,103%
COc1ccc2cnc(N)c(C#Cc3cc(C(=O)Nc4ccc(CN5CCN(C)CC5)c(C(F)(F)F)c4)cnc3C)c2c1,56.8%,71.8%,50%,-71.8% (active),27.4%,-43.2% (active),33.9%,37.5%,18.7%,23.7%,,48.1%,75.4%,-39.3% (active),58.2%,69.4%,28.8%,93%,-16.3% (active),78.1%
O=C(N/N=C/c1ccccc1Cl)c1cccc2ccccc12,108%,99.6%,94.9%,91.5%,113%,105%,96.8%,85.4%,88.3%,112%,,,82.2%,104%,103%,98.6%,106%,110%,95.6%,107%
CC(=O)c1cc(Nc2cc(C)nc(N)n2)cc(C(C)=O)c1,100%,101%,94.1%,92.7%,94.8%,102%,87%,91.7%,86.9%,91.2%,,100%,98.8%,91.6%,108%,116%,91.7%,112%,94.6%,94%
COc1cc2c(c(OC)c1OC)C(=O)CC(c1cccc(C(=O)Nc3cccc(Br)c3)c1)O2 (stereo unspecified),73.8%,85.1%,71.7%,51.3%,109%,89.1%,85.3%,76%,45%,48.8%,,46.8%,55%,95.7%,82.7%,82%,83%,87.7%,91.5%,84.7%
CN1CCN(Cc2ccc(NC(=O)c3cncc(C#Cc4c(N)ncc5ccc(F)cc45)c3)cc2C(F)(F)F)CC1,-33% (active),50.7%,36.4%,-78.9% (active),11.5%,-93.6% (active),25.2%,15%,0.436% (active),9.77% (active),,5.38% (active),53.8%,-84.6% (active),36.1%,60%,11%,63.2%,-8.53% (active),48.2%
COc1cc(NC(=O)CSc2nc3ccc(Cl)cc3c(=O)n2-c2ccc(F)cc2)cc(OC)c1OC,92.6%,67.8%,78.7%,40.6%,97.8%,85.6%,71.5%,34.8%,94%,61.8%,,39.2%,88.8%,88.7%,77.2%,87.6%,86.6%,80.6%,75%,81%
C/C=C(/C)C(=O)OC1C=C(CO)C(=O)C(OC(=O)/C(C)=C\C)C1C(C)C (stereo unspecified),-48.9% (active),-55.1% (active),-56.9% (active),-100% (active),-88.8% (active),-100% (active),-98.7% (active),-77.6% (active),-3.36% (active),-16.8% (active),,-39.4% (active),-22.7% (active),-76.6% (active),-48.8% (active),16.4%,-77% (active),-89.1% (active),28.8%,-6.28% (active)
COc1ccc(-n2nnnc2-c2cn[nH]c2C(F)(F)F)cc1,92.4%,90.3%,104%,92.9%,113%,99.3%,92.5%,83.2%,98.3%,79%,,92.1%,95.5%,108%,79.1%,103%,-28.4% (active),104%,101%,129%
c1ccc(Nc2ncc3c(n2)-c2cccn2CC3)cc1,101%,66.2%,85.7%,49.1%,90.8%,74.4%,72.4%,75.5%,102%,99.4%,,97%,104%,77.9%,40.3%,88.9%,54.5%,82.7%,91.6%,98.7%
